# Assay results from PubChem BioAssay AID1159580 (chemical genetic matrix, 2015).
# Hit rate of the full screen: of about 5,500 compounds, about 2,000 (36%) were called active. Roughly 18% stayed inconclusive and do not appear here. Some of the results follow. A number with no mark means an inactive call. Cut-off read from the data, not from the text of the source: active = normalized growth mostly below about 0.91 (no sharp cut-off); inconclusive = no clear call, values can overlap the other calls; inactive = mostly above about 0.92.
# Test: chemical genetic growth profiling, strain panel (AID 1159580);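 note: tested at 20 µM; growth read once vehicle control cultures reached saturation at 30 °C; 1 = growth at the plate median or of vehicle wells; lower values mean less growth of the strain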
# Details: growth OD
# [1] = S. cerevisiae deletion strains, locus YAL013W, strain DEP1, hits give low values
# [2] = S. cerevisiae deletion strains, locus YBR229C, strain ROT2, hits give low values
# [3] = S. cerevisiae deletion strains, locus YCL061C, strain MRC1, hits give low values
# [4] = S. cerevisiae deletion strains, locus YDL101C, strain DUN1, hits give low values
# [5] = S. cerevisiae deletion strains, locus YDL134C, strain PPH21, hits give low values
# [6] = S. cerevisiae deletion strains, locus YDR150W, strain NUM1, hits give low values
# [7] = S. cerevisiae deletion strains, locus YEL061C, strain CIN8, hits give low values
# [8] = S. cerevisiae deletion strains, locus YGR078C, strain PAC10, hits give low values
# [9] = S. cerevisiae deletion strains, locus YHR030C, strain SLT2, hits give low values
# [10] = S. cerevisiae deletion strains, locus YHR087W, strain rtc3, hits give low values
# [11] = S. cerevisiae deletion strains, locus YJR043C, strain POL32, hits give low values
# [12] = S. cerevisiae deletion strains, locus YJR075W, strain HOC1, hits give low values
# [13] = S. cerevisiae deletion strains, locus YKL190W, strain CNB1, hits give low values
# [14] = S. cerevisiae deletion strains, locus YLR039C, strain RIC1, hits give low values
# [15] = S. cerevisiae deletion strains, locus YLR058C, strain SHM2 (second series), hits give low values
# [16] = S. cerevisiae deletion strains, locus YLR085C, strain ARP6, hits give low values
# [17] = S. cerevisiae deletion strains, locus YLR262C, strain YPT6, hits give low values
# [18] = S. cerevisiae deletion strains, locus YML094W, strain GIM5, hits give low values
# [19] = S. cerevisiae deletion strains, locus YMR219W, strain ESC1, hits give low values
# [20] = S. cerevisiae deletion strains, locus YMR263W, strain SAP30, hits give low values
# [21] = S. cerevisiae deletion strains, locus YMR307W, strain GAS1, hits give low values
# [22] = S. cerevisiae deletion strains, locus YNL153C, strain GIM3, hits give low values
# [23] = S. cerevisiae deletion strains, locus YNL298W, strain CLA4 (second series), hits give low values
# [24] = S. cerevisiae deletion strains, locus YNL322C, strain KRE1, hits give low values
# [25] = S. cerevisiae deletion strains, locus YNR030W, strain Alg12, hits give low values
# [26] = S. cerevisiae deletion strains, locus YPL055C, strain LGE1, hits give low values
# [27] = S. cerevisiae deletion strains, locus YPL241C, strain CIN2, hits give low values
# [28] = S. cerevisiae deletion strains, locus YPR135W, strain CTF4, hits give low values
compound,measurement,setting,value
c1ccc(-c2ncc3ccccn23)cc1,normalized growth,[1],1.01
same,normalized growth,[2],0.988
same,normalized growth,[3],0.985
same,normalized growth,[4],0.975
same,normalized growth,[5],0.967
same,normalized growth,[6],0.974
same,normalized growth,[7],0.989
same,normalized growth,[8],0.998
same,normalized growth,[9],0.843
same,normalized growth,[10],0.999
same,normalized growth,[11],0.99
same,normalized growth,[12],1.03
same,normalized growth,[13],0.996
same,normalized growth,[14],0.786 (active)
same,normalized growth,[15],0.991
same,normalized growth,[16],0.9
same,normalized growth,[17],0.926
same,normalized growth,[18],0.936
same,normalized growth,[19],1.01
same,normalized growth,[20],0.971
same,normalized growth,[21],0.711
same,normalized growth,[22],0.979
same,normalized growth,[23],0.95
same,normalized growth,[24],1.01
same,normalized growth,[25],0.981
same,normalized growth,"S. cerevisiae deletion strains, locus YOL006C, strain TOP1, hits give low values",0.461 (active)
same,normalized growth,[26],1.03
same,normalized growth,[27],0.928
same,normalized growth,[28],0.753
O=[N+]([O-])c1cnc2ccccn12,normalized growth,[1],1.02
same,normalized growth,[2],1.01
same,normalized growth,[4],1
same,normalized growth,[5],1.03
same,normalized growth,[6],0.964
same,normalized growth,[7],1
same,normalized growth,[8],1.01
same,normalized growth,[9],1.08
same,normalized growth,[10],1.01
same,normalized growth,"S. cerevisiae deletion strains, locus YJL187C, strain SWE1, hits give low values",0.992
same,normalized growth,[11],1.02
same,normalized growth,[12],1.03
same,normalized growth,[13],1.02
same,normalized growth,[14],1.05
same,normalized growth,[15],1.01
same,normalized growth,[16],1.01
same,normalized growth,[17],1.09
same,normalized growth,[18],0.995
same,normalized growth,[19],1.01
same,normalized growth,[20],1.02
same,normalized growth,[21],1.1
same,normalized growth,[22],1.03
same,normalized growth,[23],1.08
same,normalized growth,[24],1.02
same,normalized growth,[25],1.02
same,normalized growth,[26],1.02
same,normalized growth,[27],1.02
same,normalized growth,[28],1.11
CC(=O)OCC(=O)[C@@]1(O)CCC2C3CCC4=CC(=O)C=C[C@]4(C)[C@@]3(Cl)[C@@H](Cl)C[C@@]21C (stereo not given in full),normalized growth,[9],0.991
same,normalized growth,"S. cerevisiae deletion strains, locus YHR079C, strain IRE1, hits give low values",0.991
same,normalized growth,"S. cerevisiae deletion strains, locus YJL095W, strain BCK1, hits give low values",0.968
same,normalized growth,"S. cerevisiae deletion strains, locus YJR066W, strain TOR1, hits give low values",0.923
same,normalized growth,"S. cerevisiae deletion strains, locus YLR113W, strain HOG1, hits give low values",1.06
same,normalized growth,"S. cerevisiae deletion strains, locus YNL183C, strain NPR1, hits give low values",0.916
same,normalized growth,"S. cerevisiae deletion strains, locus YOR231W, strain MKK1, hits give low values",0.952
same,normalized growth,"S. cerevisiae deletion strains, locus YPL256C, strain CLN2, hits give low values",0.99
CN(C)/C=C1\CSc2ccc(F)cc2C1=O,normalized growth,[1],0.909 (active)
same,normalized growth,[2],0.719 (active)
same,normalized growth,[3],0.812 (active)
same,normalized growth,[4],0.291 (active)
same,normalized growth,[5],0.119 (active)
same,normalized growth,[6],0.885
same,normalized growth,[7],0.613 (active)
same,normalized growth,[8],0.787 (active)
same,normalized growth,"S. cerevisiae deletion strains, locus YGR229C, strain SMI1, hits give low values",0.861 (active)
same,normalized growth,[9],0.102 (active)
same,normalized growth,[10],0.753 (active)
same,normalized growth,[11],0.908 (active)
same,normalized growth,[12],0.74 (active)
same,normalized growth,[13],0.0876 (active)
same,normalized growth,[14],0.429 (active)
same,normalized growth,[15],1.01
same,normalized growth,[16],0.154 (active)
same,normalized growth,[17],0.517 (active)
same,normalized growth,[18],0.658 (active)
same,normalized growth,[19],0.821 (active)
same,normalized growth,[20],0.903 (active)
same,normalized growth,[21],0.291 (active)
same,normalized growth,[22],0.852 (active)
same,normalized growth,[23],0.415 (active)
same,normalized growth,[24],0.995
same,normalized growth,[25],0.119 (active)
same,normalized growth,[26],0.787 (active)
same,normalized growth,[27],0.103 (active)
same,normalized growth,[28],0.303 (active)
same,normalized growth,"S. cerevisiae strains, strain wild type, hits give low values",0.491 (active)
